Laboratory results from the supplement of paper PMC9694430.

What was measured:
Assay in all cases: thermal shift delta Tm vs DMSO control; higher = stronger stabilization (binding)
Conditions in all cases: 12.5 µM; protein concentration 2 µM
LOC_OS01G57100-cb003 = system: LOC_OS01G57100-cb003
Procedure, shortened: (§1)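 Purified, E. coli-expressed rice kinase domain constructs were tested by differential scanning fluorimetry in 96-well plates: 19.5 μl of 2 μM kinase in 100 mM potassium phosphate pH 7.5, 150 mM NaCl, 10% glycerol, 5 × SYPRO Orange, plus compound in DMSO. Fluorescence was read from 25°C to 95°C at 0.05°C/s. Melting temperatures came from Boltzmann fits, and the shift is the triplicate mean relative to protein with DMSO alone.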

LOC_OS01G60330-cb001 = system: LOC_OS01G60330-cb001
Procedure, shortened: as §1

LOC_OS01G60700-cb002 = system: LOC_OS01G60700-cb002
Procedure, shortened: as §1

LOC_OS01G63280-cb003 = system: LOC_OS01G63280-cb003
Procedure, shortened: as §1

LOC_OS01G67340-cb003 = system: LOC_OS01G67340-cb003
Procedure, shortened: as §1

LOC_OS01G70970-cb002 = system: LOC_OS01G70970-cb002
Procedure, shortened: as §1

LOC_OS02G07810-cb001 = system: LOC_OS02G07810-cb001
Procedure, shortened: as §1

LOC_OS02G08530-cb003 = system: LOC_OS02G08530-cb003
Procedure, shortened: as §1

LOC_OS02G14120-cb001 = system: LOC_OS02G14120-cb001
Procedure, shortened: as §1

LOC_OS02G17970-cb001 = system: LOC_OS02G17970-cb001
Procedure, shortened: as §1

SMILES	thermal shift delta Tm (LOC_OS01G57100-cb003)	thermal shift delta Tm (LOC_OS01G60330-cb001)	thermal shift delta Tm (LOC_OS01G60700-cb002)	thermal shift delta Tm (LOC_OS01G63280-cb003)	thermal shift delta Tm (LOC_OS01G67340-cb003)	thermal shift delta Tm (LOC_OS01G70970-cb002)	thermal shift delta Tm (LOC_OS02G07810-cb001)	thermal shift delta Tm (LOC_OS02G08530-cb003)	thermal shift delta Tm (LOC_OS02G14120-cb001)	thermal shift delta Tm (LOC_OS02G17970-cb001)
CCc1cncnc1N1CCN(Cc2nc3ccc(C(F)(F)F)cc3[nH]2)CC1	1.5 °C	0.04 °C	0.72 °C	0.19 °C	-0.58 °C	0.14 °C	0.73 °C	0.49 °C	-0.72 °C	0.34 °C
C=CC(=O)Nc1cc(Nc2nccc(-c3c[nH]c4ccccc34)n2)c(OC)cc1N(C)CCN(C)C	1.63 °C	0.87 °C	1.61 °C	0.65 °C	0.79 °C	0.59 °C	0.87 °C	5.01 °C	4.93 °C	1.65 °C
CCCCNc1ncc(C(=O)NCc2ccc(-n3ccnc3)cc2)c(NC2CCC(O)CC2)n1 (stereo not given)	2 °C	9.72 °C	1.49 °C	0.72 °C	10.2 °C	4.54 °C	0.76 °C	4.03 °C	7.7 °C	1.08 °C
C[C@@H]1CN(CC(=O)Nc2ccc3c(c2)Cc2cccc(-c4cc(=O)cc(N5CCOCC5)o4)c2S3)C[C@H](C)O1	1.01 °C	0.66 °C	0.34 °C	0.3 °C	0 °C	-0.1 °C	0.97 °C	0.73 °C	0.18 °C	0.49 °C
CCc1cc(Nc2nccc(-c3c(-c4ccc(OC)c(C(=O)Nc5c(F)cccc5F)c4)nc4ccccn34)n2)c(OC)cc1N1CCC(N2CCN(S(C)(=O)=O)CC2)CC1	1.35 °C	0.65 °C	1.19 °C	0.43 °C	0.06 °C	0.26 °C	0.77 °C	0.82 °C	0.04 °C	0.47 °C
CCN1CCN(Cc2ccc(C(=O)Nc3ccc(C)c(Oc4ccc5c(c4)CC(=O)N5)c3)cc2C(F)(F)F)CC1	2.21 °C	1.36 °C	1.34 °C	0.98 °C	1.05 °C	0.43 °C	1.19 °C	0.8 °C	0.22 °C	1.43 °C
CN1C(=O)[C@@H](NC(=O)c2n[nH]c(Cc3ccccc3)n2)COc2ccccc21	0.85 °C	0.1 °C	0.2 °C	0.29 °C	0.17 °C	0.41 °C	-0.03 °C	0.55 °C	0.71 °C	0.62 °C
